# Test results taken from paper PMC4336329 (PLoS ONE, 2015).
# The whole screen tested about 310,000 compounds, of which about 14,000 (4.5%) showed an effect of 50% or more. Effects have a minus sign here. The list comes from a sample in which strong results are over-represented; it also holds similar structures and randomly drawn compounds.
# Biological target: human ether-à-go-go-related gene (hERG) potassium channel (human, UniProt Q12809)
# Experiment: primary screen, population patch clamp on CHO cells stably expressing hERG; higher = less effect of the substance
# 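Also: peak tail current of the secondary pulse compared with the same well before compound.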
# human ether-à-go-go-related gene (hERG) potassium channel, sequence (Q12809 whole entry, looked up): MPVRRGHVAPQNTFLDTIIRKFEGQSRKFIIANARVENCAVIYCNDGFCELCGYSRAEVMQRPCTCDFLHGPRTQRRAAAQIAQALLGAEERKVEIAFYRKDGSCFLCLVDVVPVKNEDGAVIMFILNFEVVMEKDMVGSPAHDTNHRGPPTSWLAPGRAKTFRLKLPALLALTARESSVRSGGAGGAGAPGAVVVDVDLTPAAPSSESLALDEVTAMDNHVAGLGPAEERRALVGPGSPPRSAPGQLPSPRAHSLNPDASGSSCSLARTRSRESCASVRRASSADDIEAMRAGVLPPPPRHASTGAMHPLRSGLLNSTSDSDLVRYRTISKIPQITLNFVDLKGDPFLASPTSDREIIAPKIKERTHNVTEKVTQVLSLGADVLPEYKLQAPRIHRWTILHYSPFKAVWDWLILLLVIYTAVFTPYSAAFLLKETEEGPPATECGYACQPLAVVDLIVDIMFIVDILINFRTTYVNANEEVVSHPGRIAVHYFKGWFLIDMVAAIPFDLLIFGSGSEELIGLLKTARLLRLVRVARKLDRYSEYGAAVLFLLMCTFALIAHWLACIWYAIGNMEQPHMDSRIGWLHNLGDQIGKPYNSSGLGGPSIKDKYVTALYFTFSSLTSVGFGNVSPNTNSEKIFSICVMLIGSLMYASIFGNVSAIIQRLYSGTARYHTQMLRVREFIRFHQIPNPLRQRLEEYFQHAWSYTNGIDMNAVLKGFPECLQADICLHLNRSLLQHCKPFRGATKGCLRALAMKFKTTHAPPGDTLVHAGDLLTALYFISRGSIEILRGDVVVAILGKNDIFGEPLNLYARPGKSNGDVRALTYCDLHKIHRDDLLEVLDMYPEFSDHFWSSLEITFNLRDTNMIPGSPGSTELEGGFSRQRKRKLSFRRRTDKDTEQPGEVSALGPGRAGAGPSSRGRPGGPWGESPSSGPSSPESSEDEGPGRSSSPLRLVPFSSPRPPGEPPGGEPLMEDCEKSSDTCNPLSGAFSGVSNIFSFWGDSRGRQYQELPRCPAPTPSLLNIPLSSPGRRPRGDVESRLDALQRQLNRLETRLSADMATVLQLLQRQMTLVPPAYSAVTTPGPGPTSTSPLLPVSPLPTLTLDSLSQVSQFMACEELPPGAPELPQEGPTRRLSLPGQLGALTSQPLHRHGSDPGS
row,Compound,"hERG current change (%, negative = inhibition) at 10uM"
1,CCN1CCN(c2cc(C)c3cc(NC(=O)c4cc(OC)cc(OC)c4)ccc3n2)CC1,-35.6%
2,Cc1ccc(S(=O)(=O)NCCNc2ccc([N+](=O)[O-])cc2)cc1,-22.8%
3,CCNC(=S)NNC(=O)CCc1nc2cc(Cl)ccc2n(Cc2ccccc2)c1=O,-54.7%
4,CC[N+](CC)(CC#CCO)CC#Cc1ccccc1.[Br-],33.7%
5,O=C(CCC(=O)N1CCN(c2ccc(F)cc2)CC1)N1CCN(c2ccc(F)cc2)CC1,-43.9%
6,COc1ccc(CN2CCN(C)CC2)cc1OCc1ccccc1,-19%
7,COc1cccc(-c2nnn(CC(=O)O)n2)c1,9.1%
8,Cc1ccc(C(=O)N2CCC(C(=O)c3c(C)cc(C)cc3C)CC2)cc1,-38.5%
9,C=CCn1c(SCC(=O)NC2CCS(=O)(=O)C2)nc2sc(CC)cc2c1=O (centres unmarked),-47.8%
10,Cc1ccccc1C(=O)c1cccn1CC(=O)NCCCN1CCc2ccccc2C1,-78.6%
11,O=C(Nc1ccc([N+](=O)[O-])cc1)/C(=C/c1cccc([N+](=O)[O-])c1)NC(=O)C1CCCCC1,-69%
12,O=C(NC1CCCC1)C1(c2ccccc2)CCN(S(=O)(=O)c2ccccc2)CC1,-6.14%
13,CC(=O)Nc1ccc(S(=O)(=O)N2CCSC2C(=O)O)cc1 (centres unmarked),0.312%
14,O=C(CSc1nnc(-c2cccnc2)o1)NNC(=O)c1ccc(Br)cc1,2.19%
15,O=C(Nc1ccncc1)C1CCN(S(=O)(=O)c2ccccc2)CC1,3.04%
16,COc1cc(S(=O)(=O)N2CCCCC2)ccc1NC(=O)c1ccccc1Cl,-24.6%
17,CCOC(=O)CC(NC(=O)c1cc2cc(Br)ccc2oc1=O)c1cccc([N+](=O)[O-])c1 (centres unmarked),-27.5%
18,COc1ccc(C)cc1NC(=O)C(C)N1CCOCC1.Cl (centres unmarked),9.06%
19,Cc1[nH]n(-c2cccc(Cl)c2)c(=O)c1-c1ccccc1,17.1%
20,c1coc(Cn2c(SCc3nc4ccccc4[nH]3)nnc2-c2cnccn2)c1,-56.3%
21,CCOC(=O)C1=C(C)NC(=O)NC1,-3.56%
22,Cc1ccc(-n2c(C)nnc2SCC(=O)N2CCc3ccccc3C2)cc1,-53.3%
23,O=C(Nc1ccccn1)C1COc2ccccc2O1 (centres unmarked),16.1%
24,CCOC(=O)N1CCC(NC(=O)c2cccc3c2C(=O)N(c2ccc(OC)cc2)C3)CC1,-58.3%

row,Compound,"hERG current change (%, negative = inhibition) at 10uM"
1,CN(C)C1(CNC(=O)C2CCN(S(=O)(=O)c3c(Cl)cccc3Cl)CC2)CCCCC1,-67.5%
2,NS(=O)(=O)c1ccc(NC(=O)CN2CCCN(S(=O)(=O)c3ccc(F)cc3)CC2)cc1,-17.9%
3,CCOc1ccc(C(=O)Nc2cccc(-c3ccc4nncn4n3)c2)cc1,12.5%
4,Cc1ccc(C(=O)N/C(=C\c2ccc(-c3ccc([N+](=O)[O-])cc3)o2)C(=O)NC2CCS(=O)(=O)C2)cc1 (centres unmarked),-28.2%
5,Cc1ccc(CNC(=O)C2CCN(c3nn4c(=O)cc(C)nc4s3)CC2)cc1,-41.9%
6,COc1ccc(NC(=O)c2ccccc2Cl)cc1NC(=O)CN1CCOCC1,-5.99%
7,CCN(CC)S(=O)(=O)c1cccc(-c2cn3cc(C)ccc3n2)c1,-9.87%
8,O=C(c1ccc(F)cc1)C1CCN(C(=O)NCc2ccccc2)CC1,-6.67%
9,CN(CC(=O)Nc1ccccc1Cl)C(=O)COC(=O)CNC(=O)c1ccc(Br)o1,-61.4%
10,N#Cc1ccc(COc2ccc(CCO)cc2-n2nc3ccccc3n2)cc1,-66.6%
11,CCC(=O)c1ccc(OCC(=O)Nc2ccccc2C(=O)NC2CC2)cc1,-6.53%
12,CC(Oc1ccc(Br)cc1Br)C(=O)NC1CCCC1 (centres unmarked),16.2%
13,Cc1cc(OCC(=O)NCC(O)c2ccccc2)c2c3c(c(=O)oc2c1)CCC3 (centres unmarked),16.1%
14,O=C(CSc1ccc2nnc(-c3ccccn3)n2n1)N1CCN(c2ccccc2)CC1,-86.7%
15,COc1ccc(C2NS(=O)(=O)OCC2C)cc1 (centres unmarked),16.4%
16,COc1cc(/C=C/C(=O)NC(C)C2CC3CCC2C3)cc(OC)c1OC (centres unmarked),10.6%
17,CCn1c(-c2cccs2)nc2ccccc21,-11.4%
18,COC(=O)CCCC1=CC2=CC(=O)C(C)(OC(=O)c3cccs3)C(=O)C2=CN1CCCCO (centres unmarked),3.74%
19,COc1ccc(C(=O)COC(=O)CN2C(=O)C3C4CCC(C4)C3C2=O)cc1 (centres unmarked),-17.9%
20,Cc1ccc(CCNC(=O)C2CC(c3ccccc3[N+](=O)[O-])=NO2)cc1 (centres unmarked),-20.7%
21,Cc1ccc(-c2cc(C(=O)N3CCOCC3)c3cc(C)ccc3n2)cc1,-4.82%
22,Cc1ccc(-c2nc(NCCN(C)C)c3ccccc3n2)cc1,-44.9%
23,Fc1cccc(F)c1CN1CCN(c2ncccn2)CC1,15.5%
